# Columns and labels:
# [1] = target: T1, Mitogen-activated protein kinase 12 (Homo sapiens) (UniProt P53778); conditions: at 1 µM;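 note: values are averaged p38gamma kinase inhibition readings, compounds tested at 1 µM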
# T1 sequence (whole entry): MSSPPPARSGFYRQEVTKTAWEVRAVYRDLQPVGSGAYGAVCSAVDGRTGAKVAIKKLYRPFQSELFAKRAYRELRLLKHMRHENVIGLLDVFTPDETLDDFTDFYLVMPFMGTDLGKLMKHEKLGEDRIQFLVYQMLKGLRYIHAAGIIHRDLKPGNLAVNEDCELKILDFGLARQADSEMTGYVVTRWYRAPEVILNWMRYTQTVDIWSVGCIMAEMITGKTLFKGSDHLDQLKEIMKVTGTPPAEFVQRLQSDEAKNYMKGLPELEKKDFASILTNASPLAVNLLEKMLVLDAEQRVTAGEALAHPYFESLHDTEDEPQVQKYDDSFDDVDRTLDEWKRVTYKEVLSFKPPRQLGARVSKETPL
# [2] = target: SRSF protein kinase 1 (Homo sapiens) (UniProt Q96SB4); conditions: at 0.1 µM
# [3] = target: SRSF protein kinase 1 (Homo sapiens) (UniProt Q96SB4); conditions: at 1 µM
# [4] = target: Phosphatidylinositol 4,5-bisphosphate 3-kinase catalytic subunit alpha isoform (Homo sapiens) (UniProt P42336); conditions: at 0.1 µM
# [5] = target: Phosphatidylinositol 4,5-bisphosphate 3-kinase catalytic subunit alpha isoform (Homo sapiens) (UniProt P42336); conditions: at 1 µM
# [6] = target: T2, Phosphatidylinositol 4,5-bisphosphate 3-kinase catalytic subunit delta isoform (Homo sapiens) (UniProt O00329); conditions: at 0.1 µM
# T2 sequence (whole entry): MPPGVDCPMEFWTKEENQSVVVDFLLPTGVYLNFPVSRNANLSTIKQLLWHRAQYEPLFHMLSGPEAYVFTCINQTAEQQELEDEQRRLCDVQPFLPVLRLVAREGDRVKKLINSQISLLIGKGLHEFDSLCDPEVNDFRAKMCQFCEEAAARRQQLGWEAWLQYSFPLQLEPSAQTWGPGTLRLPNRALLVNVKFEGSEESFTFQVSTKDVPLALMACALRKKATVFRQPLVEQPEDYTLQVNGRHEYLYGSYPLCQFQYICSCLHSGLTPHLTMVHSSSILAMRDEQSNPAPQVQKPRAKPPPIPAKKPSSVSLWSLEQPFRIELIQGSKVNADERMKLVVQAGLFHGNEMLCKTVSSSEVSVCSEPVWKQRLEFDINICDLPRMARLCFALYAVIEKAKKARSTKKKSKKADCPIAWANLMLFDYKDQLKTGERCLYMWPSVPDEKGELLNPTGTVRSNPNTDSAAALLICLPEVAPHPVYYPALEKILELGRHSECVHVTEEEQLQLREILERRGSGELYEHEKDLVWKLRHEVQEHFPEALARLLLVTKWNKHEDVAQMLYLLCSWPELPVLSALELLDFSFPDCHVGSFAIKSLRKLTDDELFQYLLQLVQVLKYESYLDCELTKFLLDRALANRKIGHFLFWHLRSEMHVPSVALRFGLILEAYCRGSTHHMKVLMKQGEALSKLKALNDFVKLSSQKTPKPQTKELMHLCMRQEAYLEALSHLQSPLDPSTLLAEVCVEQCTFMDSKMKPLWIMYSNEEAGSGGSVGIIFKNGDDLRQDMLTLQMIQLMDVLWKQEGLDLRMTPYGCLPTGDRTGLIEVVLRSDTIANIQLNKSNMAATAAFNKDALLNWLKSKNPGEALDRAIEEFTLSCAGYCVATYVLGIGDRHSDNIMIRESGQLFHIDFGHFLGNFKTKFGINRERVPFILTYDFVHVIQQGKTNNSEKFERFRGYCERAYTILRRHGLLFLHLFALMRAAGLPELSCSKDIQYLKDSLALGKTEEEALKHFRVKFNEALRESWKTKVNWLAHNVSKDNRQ
# [7] = target: T2, Phosphatidylinositol 4,5-bisphosphate 3-kinase catalytic subunit delta isoform (Homo sapiens); conditions: at 1 µM
# [8] = target: Phosphatidylinositol 4-kinase beta (Homo sapiens) (UniProt Q9UBF8); conditions: at 0.1 µM
# [9] = target: Phosphatidylinositol 4-kinase beta (Homo sapiens) (UniProt Q9UBF8); conditions: at 1 µM
# [10] = target: Sphingosine kinase 1 (Homo sapiens) (UniProt Q9NYA1); conditions: at 0.1 µM
# [11] = target: Sphingosine kinase 1 (Homo sapiens) (UniProt Q9NYA1); conditions: at 1 µM
# [12] = target: T3, Sphingosine kinase 2 (Homo sapiens) (UniProt Q9NRA0); conditions: at 0.1 µM
# T3 sequence (whole entry): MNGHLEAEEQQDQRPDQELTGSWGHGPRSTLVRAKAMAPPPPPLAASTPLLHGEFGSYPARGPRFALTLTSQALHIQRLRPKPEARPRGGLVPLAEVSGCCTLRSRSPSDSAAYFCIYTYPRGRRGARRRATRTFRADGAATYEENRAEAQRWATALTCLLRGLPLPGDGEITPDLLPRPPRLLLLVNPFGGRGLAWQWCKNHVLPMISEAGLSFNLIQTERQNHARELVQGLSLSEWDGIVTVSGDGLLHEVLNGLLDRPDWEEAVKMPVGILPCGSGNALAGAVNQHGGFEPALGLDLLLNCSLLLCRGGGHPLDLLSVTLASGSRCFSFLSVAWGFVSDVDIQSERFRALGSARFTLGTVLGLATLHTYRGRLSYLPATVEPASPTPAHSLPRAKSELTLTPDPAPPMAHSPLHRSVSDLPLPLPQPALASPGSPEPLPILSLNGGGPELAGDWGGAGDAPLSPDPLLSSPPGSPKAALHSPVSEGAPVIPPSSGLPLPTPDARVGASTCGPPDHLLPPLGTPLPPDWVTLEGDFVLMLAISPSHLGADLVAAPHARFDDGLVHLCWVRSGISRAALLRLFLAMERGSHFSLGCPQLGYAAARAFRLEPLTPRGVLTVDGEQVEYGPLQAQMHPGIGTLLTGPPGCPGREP
# [13] = target: T3, Sphingosine kinase 2 (Homo sapiens); conditions: at 1 µM
# [14] = target: Casein kinase II subunit alpha (Homo sapiens) (UniProt P68400); conditions: at 0.1 µM
# [15] = target: Casein kinase II subunit alpha (Homo sapiens) (UniProt P68400); conditions: at 1 µM
# [16] = target: T4, Inhibitor of nuclear factor kappa-B kinase subunit alpha (Homo sapiens) (UniProt O15111); conditions: at 0.1 µM
# T4 sequence (whole entry): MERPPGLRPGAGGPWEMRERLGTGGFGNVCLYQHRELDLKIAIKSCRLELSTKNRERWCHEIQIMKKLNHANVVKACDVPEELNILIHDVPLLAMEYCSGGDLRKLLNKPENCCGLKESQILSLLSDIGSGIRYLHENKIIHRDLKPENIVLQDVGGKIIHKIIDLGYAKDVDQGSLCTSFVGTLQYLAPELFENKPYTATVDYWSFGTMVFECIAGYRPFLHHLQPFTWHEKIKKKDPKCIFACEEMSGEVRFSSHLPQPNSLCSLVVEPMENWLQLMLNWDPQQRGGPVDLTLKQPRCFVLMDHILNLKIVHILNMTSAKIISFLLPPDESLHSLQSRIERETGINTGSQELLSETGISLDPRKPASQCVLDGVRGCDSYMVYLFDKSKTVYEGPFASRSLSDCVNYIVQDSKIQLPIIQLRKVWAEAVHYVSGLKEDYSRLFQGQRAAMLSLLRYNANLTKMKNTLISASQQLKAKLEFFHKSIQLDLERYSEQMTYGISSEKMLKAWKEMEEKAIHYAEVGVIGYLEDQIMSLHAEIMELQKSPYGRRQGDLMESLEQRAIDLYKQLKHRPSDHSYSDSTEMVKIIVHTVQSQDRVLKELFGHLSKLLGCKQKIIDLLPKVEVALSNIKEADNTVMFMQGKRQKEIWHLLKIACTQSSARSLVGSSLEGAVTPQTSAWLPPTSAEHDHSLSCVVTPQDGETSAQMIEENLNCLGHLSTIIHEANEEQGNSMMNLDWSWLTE
# [17] = target: T4, Inhibitor of nuclear factor kappa-B kinase subunit alpha (Homo sapiens); conditions: at 1 µM
# [18] = target: T5, Inhibitor of nuclear factor kappa-B kinase subunit beta (Homo sapiens) (UniProt O14920); conditions: at 0.1 µM
# T5 sequence (whole entry): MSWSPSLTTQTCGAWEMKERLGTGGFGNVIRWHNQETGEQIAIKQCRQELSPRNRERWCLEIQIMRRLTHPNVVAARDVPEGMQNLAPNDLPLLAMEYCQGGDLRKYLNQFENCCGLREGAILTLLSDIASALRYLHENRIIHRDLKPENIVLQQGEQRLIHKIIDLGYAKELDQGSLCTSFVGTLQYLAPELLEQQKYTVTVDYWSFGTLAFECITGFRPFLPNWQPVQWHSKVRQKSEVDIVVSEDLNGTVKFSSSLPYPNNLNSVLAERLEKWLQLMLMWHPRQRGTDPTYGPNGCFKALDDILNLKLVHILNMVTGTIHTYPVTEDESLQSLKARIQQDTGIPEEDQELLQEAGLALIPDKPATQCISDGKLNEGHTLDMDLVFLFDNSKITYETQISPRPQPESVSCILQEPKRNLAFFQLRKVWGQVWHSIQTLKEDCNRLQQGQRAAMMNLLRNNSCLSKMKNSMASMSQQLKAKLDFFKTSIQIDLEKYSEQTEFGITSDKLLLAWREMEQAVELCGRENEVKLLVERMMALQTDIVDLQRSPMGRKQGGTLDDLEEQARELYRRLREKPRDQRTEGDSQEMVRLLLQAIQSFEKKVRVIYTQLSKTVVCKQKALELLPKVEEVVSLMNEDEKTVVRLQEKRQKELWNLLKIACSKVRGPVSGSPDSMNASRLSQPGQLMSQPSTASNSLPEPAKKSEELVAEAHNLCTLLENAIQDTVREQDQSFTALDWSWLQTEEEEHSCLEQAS
# [19] = target: T5, Inhibitor of nuclear factor kappa-B kinase subunit beta (Homo sapiens); conditions: at 1 µM
# [20] = target: T6, Inhibitor of nuclear factor kappa-B kinase subunit epsilon (Homo sapiens) (UniProt Q14164); conditions: at 0.1 µM;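 note: mean inhibition of IKKε reported, from the GSK PKIS dataset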
# T6 sequence (whole entry): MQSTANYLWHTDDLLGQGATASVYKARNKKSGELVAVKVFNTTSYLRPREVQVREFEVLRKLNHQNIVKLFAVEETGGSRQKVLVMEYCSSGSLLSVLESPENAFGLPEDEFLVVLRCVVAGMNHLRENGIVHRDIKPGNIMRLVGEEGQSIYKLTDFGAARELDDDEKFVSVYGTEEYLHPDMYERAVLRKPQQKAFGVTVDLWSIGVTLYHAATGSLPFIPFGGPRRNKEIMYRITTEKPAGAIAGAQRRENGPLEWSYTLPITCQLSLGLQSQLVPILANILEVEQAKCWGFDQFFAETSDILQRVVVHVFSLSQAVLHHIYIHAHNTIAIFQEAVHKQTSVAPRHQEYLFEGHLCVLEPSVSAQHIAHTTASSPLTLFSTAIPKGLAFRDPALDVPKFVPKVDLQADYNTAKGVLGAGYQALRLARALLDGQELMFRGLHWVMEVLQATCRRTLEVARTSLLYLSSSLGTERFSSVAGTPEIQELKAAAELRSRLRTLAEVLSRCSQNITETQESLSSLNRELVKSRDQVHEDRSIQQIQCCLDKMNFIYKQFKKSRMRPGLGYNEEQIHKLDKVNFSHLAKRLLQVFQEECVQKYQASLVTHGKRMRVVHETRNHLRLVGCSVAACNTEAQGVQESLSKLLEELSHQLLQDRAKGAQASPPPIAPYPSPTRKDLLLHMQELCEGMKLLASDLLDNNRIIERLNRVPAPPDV
# Chain of Phosphatidylinositol 4,5-bisphosphate 3-kinase catalytic subunit alpha isoform (Homo sapiens) (P42336 whole entry, canonical isoform): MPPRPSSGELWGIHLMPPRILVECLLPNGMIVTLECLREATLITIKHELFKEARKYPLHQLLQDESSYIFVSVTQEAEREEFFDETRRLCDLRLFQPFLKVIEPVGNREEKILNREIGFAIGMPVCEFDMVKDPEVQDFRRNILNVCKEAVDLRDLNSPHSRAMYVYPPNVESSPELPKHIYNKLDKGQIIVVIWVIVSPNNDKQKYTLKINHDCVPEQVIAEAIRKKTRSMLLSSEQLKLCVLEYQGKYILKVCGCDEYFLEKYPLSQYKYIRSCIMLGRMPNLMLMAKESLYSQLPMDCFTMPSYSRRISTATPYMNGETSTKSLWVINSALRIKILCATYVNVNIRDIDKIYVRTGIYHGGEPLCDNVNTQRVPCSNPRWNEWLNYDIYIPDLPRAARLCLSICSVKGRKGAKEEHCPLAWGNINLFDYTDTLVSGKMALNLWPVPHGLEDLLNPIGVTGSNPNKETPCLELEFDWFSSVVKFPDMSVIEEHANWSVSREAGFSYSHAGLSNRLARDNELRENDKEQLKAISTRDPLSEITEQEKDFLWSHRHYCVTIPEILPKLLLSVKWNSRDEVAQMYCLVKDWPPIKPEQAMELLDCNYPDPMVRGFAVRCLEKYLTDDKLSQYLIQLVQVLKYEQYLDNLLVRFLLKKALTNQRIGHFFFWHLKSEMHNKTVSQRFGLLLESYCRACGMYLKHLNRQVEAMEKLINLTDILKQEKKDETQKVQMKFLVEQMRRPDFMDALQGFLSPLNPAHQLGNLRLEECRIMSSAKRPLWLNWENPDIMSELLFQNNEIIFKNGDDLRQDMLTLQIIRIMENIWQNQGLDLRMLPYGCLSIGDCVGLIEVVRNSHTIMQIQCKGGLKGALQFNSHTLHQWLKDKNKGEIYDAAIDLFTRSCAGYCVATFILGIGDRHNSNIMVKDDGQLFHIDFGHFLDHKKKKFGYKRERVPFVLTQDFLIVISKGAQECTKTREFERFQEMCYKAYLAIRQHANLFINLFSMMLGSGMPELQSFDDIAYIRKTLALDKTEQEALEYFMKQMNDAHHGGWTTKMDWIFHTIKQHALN
# Chain of Casein kinase II subunit alpha (Homo sapiens) (P68400 whole entry, looked up): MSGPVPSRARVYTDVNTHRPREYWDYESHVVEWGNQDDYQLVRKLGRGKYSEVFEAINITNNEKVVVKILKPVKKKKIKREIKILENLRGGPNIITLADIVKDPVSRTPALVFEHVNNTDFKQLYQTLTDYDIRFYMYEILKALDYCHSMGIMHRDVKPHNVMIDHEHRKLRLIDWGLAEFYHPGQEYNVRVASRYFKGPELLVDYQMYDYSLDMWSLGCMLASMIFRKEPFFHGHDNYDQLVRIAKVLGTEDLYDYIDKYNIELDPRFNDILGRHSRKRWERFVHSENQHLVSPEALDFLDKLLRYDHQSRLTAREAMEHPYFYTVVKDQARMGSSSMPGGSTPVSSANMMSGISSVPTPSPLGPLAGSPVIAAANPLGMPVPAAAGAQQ
# Chain of Sphingosine kinase 1 (Homo sapiens) (Q9NYA1 whole entry): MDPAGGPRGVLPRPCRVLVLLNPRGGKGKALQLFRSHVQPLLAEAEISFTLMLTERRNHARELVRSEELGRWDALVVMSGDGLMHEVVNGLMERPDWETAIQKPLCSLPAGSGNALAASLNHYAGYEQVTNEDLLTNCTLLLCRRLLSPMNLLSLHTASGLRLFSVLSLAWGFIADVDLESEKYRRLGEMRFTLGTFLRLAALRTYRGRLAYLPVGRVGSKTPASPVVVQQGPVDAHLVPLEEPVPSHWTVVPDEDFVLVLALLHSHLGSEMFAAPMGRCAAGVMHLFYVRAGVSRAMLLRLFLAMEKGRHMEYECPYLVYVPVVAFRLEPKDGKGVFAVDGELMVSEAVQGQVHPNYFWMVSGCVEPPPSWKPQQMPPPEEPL
# Chain of SRSF protein kinase 1 (Homo sapiens) (Q96SB4 whole entry, canonical isoform): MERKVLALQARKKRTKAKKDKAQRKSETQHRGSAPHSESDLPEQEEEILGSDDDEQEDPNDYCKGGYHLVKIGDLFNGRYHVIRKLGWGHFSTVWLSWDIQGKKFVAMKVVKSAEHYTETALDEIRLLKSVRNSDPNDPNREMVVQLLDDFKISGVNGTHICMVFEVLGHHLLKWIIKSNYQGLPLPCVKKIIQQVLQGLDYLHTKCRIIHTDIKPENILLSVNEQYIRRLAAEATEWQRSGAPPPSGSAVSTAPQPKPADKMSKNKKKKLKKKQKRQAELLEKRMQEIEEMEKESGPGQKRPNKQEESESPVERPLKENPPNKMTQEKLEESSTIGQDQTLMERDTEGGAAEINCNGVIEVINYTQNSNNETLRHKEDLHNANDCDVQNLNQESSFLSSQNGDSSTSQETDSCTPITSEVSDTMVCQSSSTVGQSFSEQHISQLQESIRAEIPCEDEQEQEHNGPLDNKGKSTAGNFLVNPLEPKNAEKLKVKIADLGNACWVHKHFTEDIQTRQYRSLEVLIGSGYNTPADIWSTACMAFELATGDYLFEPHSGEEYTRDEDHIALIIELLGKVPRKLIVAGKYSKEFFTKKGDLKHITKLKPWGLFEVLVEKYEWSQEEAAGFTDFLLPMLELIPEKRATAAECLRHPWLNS
# Chain of Phosphatidylinositol 4-kinase beta (Homo sapiens) (Q9UBF8 2-816 limits assumed): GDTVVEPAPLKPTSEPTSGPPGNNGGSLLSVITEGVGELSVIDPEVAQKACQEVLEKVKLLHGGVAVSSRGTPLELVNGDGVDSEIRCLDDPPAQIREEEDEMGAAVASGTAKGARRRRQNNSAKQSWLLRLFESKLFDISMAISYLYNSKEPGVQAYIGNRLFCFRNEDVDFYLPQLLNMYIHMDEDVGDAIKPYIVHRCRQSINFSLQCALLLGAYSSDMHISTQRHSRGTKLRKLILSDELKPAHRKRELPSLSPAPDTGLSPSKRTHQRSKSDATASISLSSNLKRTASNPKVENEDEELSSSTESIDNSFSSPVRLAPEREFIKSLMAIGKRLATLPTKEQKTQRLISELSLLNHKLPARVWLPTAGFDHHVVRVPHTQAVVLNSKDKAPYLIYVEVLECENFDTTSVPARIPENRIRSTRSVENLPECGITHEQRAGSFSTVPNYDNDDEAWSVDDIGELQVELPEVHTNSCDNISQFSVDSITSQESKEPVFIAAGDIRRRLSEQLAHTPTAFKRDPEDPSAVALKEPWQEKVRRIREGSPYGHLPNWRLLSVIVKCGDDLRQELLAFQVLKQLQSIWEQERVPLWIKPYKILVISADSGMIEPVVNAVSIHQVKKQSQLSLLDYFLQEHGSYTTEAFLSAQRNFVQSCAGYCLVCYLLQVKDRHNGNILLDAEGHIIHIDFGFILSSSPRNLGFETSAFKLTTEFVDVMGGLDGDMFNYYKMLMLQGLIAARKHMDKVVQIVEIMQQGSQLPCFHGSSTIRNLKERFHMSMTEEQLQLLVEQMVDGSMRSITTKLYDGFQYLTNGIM
Structure (SMILES),inhibition [1] [%],inhibition [2] [%],inhibition [3] [%],inhibition [4] [%],inhibition [5] [%],inhibition [6] [%],inhibition [7] [%],inhibition [8] [%],inhibition [9] [%],inhibition [10] [%],inhibition [11] [%],inhibition [12] [%],inhibition [13] [%],inhibition [14] [%],inhibition [15] [%],inhibition [16] [%],inhibition [17] [%],inhibition [18] [%],inhibition [19] [%],inhibition [20] [%]
Cc1cc(O)cc(C)c1/C=C/c1cncc(C(N)=O)c1,1.72,-2.4,-0.6,0.88,3.67,0.87,2.16,0.44,-1.46,-0.95,-2.84,0.32,0.47,2,1.41,7.66,1.26,1.7,1.13,1.74
COC(=O)Nc1nc2cc(Oc3ccc(NC(=O)Nc4ccccc4)cc3)ccc2[nH]1,1.26,-2.23,-0.94,3.19,0,0.3,0.14,3.09,2.26,-0.55,3.1,-0.28,0.5,1.57,7.67,10.9,8.6,4.21,5.49,5.85
COC(=O)Nc1nc2ccc(Oc3ccc(NC(=O)Nc4cc(C(F)(F)F)ccc4F)cc3)cc2s1,2.85,-1.59,-2.01,-0.49,2.51,1.44,6.58,-2.75,-0.16,-0.71,-3.33,0.51,-0.44,-0.3,1.75,4.91,-0.96,3.58,-1.14,-0.11
COc1ccc(Nc2ncc(-c3ccccc3)o2)cc1OC,1.14,-1.72,-3.33,-2.31,0.95,0.94,4.48,2.22,4.24,-0.27,2.47,-0.42,-0.4,1.03,6.83,5.31,3.86,3.33,4.83,2.76
CCS(=O)(=O)c1ccc(OC)c(Nc2ncc(-c3cccc(F)c3)o2)c1,4.78,-0.63,0.45,5.95,5.75,2.23,4.91,0.49,-1.64,-1.2,0.12,-0.46,0,15.4,46.8,9.53,11,6.88,9.91,10.8
Fc1ccc(Nc2nccc(-c3c(-c4ccc(C(F)(F)F)cc4)nn4ncccc34)n2)cc1F,2.9,-0.59,-3.45,3.44,3.77,1.05,2.86,-3.81,-1.62,0.46,-1.66,-0.99,-0.13,2.02,1.28,9.17,4.1,5.58,3.19,2.59

# Reference: ChEMBL document CHEMBL1961873, “Compounds: GSK PKIS; Assays: Nanosyn kinase panel” (2012)
